# According to the supplement of paper PMC6555819:
# Assays:
# Assay in all cases: PBM binding z-score (relative to random genomic background probes); higher = stronger binding; sequences stand for … in GC…GCGATTGACAGCGTAGAATGAAGG
# [1] = system: FXR:RXRa (NR concentration 270 nM, RXRa partner concentration 90 nM)
# In short: (§1)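 The probes on custom Agilent 4×180K protein-binding microarrays were double-stranded, with 34-nt variable regions bearing direct-repeat seeds, single-nucleotide variants, half-site ablations and random human genomic background sequences. Incubation lasted 1 h with ligand-free nuclear receptor dimers in PBS pH 7.4, 2% milk, 0.02% Triton X-100, 1 mM DTT, 0.2 mg/mL BSA and 0.4 mg/ml salmon testes DNA. Antibodies against each partner (one per run) detected bound dimers, and fluorescence scans were regression-normalized. Binding z-scores take the random background probes as reference.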
# [2] = system: LXRa:RXRa (NR concentration 270 nM, RXRa partner concentration 90 nM)
# In short: as §1
# [3] = system: LXRa homodimer (NR concentration 270 nM)
# In short: as §1
# [4] = system: LXRb:RXRa (NR concentration 270 nM, RXRa partner concentration 90 nM)
# In short: as §1
# [5] = system: LXRb homodimer (NR concentration 270 nM)
# In short: as §1
# [6] = system: PPARa:RXRa (NR concentration 270 nM, RXRa partner concentration 90 nM)
# In short: as §1
# [7] = system: PPARg:RXRa (NR concentration 180 nM, RXRa partner concentration 90 nM)
# In short: as §1
# [8] = system: PPARg:RXRa 270nM:90nM, anti-RXR (NR concentration 270 nM, RXRa partner concentration 90 nM)
# In short: as §1
# [9] = system: PPARg:RXRa 30nM:10nM, anti-RXR (NR concentration 30 nM, RXRa partner concentration 10 nM)
# In short: as §1
# [10] = system: PPARg:RXRa 90nM:30nM, anti-RXR (NR concentration 90 nM, RXRa partner concentration 30 nM)
# In short: as §1
Sequence,PBM binding z-score [1],PBM binding z-score [2],PBM binding z-score [3],PBM binding z-score [4],PBM binding z-score [5],PBM binding z-score [6],PBM binding z-score [7],PBM binding z-score [8],PBM binding z-score [9],PBM binding z-score [10]
ATCTCTAGGTAAAGACAGTTCAGTGAATGCAAAT,0.377,2.43,0.934,0.745,0.542,0.628,0.336,0.491,0.147,0.518
CCAGACAGGTGGAAGGTAACTCAGTCTGGTACGC,-0.299,-0.335,-0.385,-0.402,-0.752,0.13,0.719,1.5,-0.203,0.663
CCTGCTAGGGCAATGGTCAGCTAAAGCAGCTCGC,-0.321,-0.261,-0.651,-0.809,-1.23,0.614,1.75,3.28,0.695,2.57
CAAACGAGGGCATGAGTTGATAGCAAATGCCGAT,0.718,0.454,-0.447,0.313,-0.289,1.86,1.7,1.88,0.402,1.12
TAGCCTAGGTCATGGGCCAGTATGCCACGCGAAC,4.69,3.46,0.00314,2.02,-0.474,4.18,4.02,3.65,0.999,2.81
CAGCCTAGGTCTGGGCCAGTATAGGAGGAACGTT,-0.847,-0.864,-0.89,-1.05,-1.28,-0.798,-0.286,-0.953,-0.869,-0.961
CGTCCAAGGTCAATGTCAGTGAAAGAGACTCGAA,6.7,4.8,0.641,3.88,1.05,5.35,4.26,4.46,1.3,2.57
TCGAGTAGGTTACCATTGGGGCATTCAGCTTTCT,0.101,1.68,-0.373,0.964,-0.492,0.792,0.0586,1.23,0.995,1.17
CGGACTAGGTCAAGGACAGTGAATCTCCGCACGC,2.94,1.81,-0.0937,1.01,-0.662,3.77,5.95,5.25,2.5,4.61
AGAGACAGGTGAGTGAAGGTAACTCAGCTGGACG,0.542,0.207,-0.174,0.279,0.443,0.437,0.497,0.226,0.0896,0.0651
CCAACTAGGTCAAGGACAGTGAATCTCCGCACGC,3.25,2.12,0.634,1.47,0.422,3.96,6.59,5.37,3.19,4.79
CAAACTAGGGCACCGGAAGGTCAAAGTCCGCATG,3.3,3.78,2.88,3.1,-0.115,4.89,6.22,6.02,2.51,5.06
CTACCAAGCTGAACAAGGTCGTTGATTACTATTC,0.51,0.731,0.686,1.31,-0.0286,0.706,-0.00663,0.00986,-0.206,-0.336
AGAACGAGGGCACTCTGAGTTGATAGCAGAGTAG,0.473,0.561,-0.613,-0.0145,-0.411,1.35,1.21,1.19,-0.0176,0.277
CAAACTAGGTCTAAGGTCAAAGTCGAGCCAACCA,5.18,4.6,2.94,4.32,1.16,6.52,10.5,9.19,9.22,10.2
CGTCGAAGTTCAAGGTAACGTAACAGAAAGCAGC,2.59,2.34,-0.0774,1.38,-0.503,2.51,1.18,1.48,0.235,0.847
GCTGCTAGGTCAGGTTGGTCATCTAACGGGTACG,1.59,1.01,0.226,0.755,0.00509,1.45,0.55,1.02,-0.203,0.295
CCTATTATTTGACCATAAGGGCAACCGAAGCTCG,1.29,0.777,1.8,1.02,1.25,0.882,0.551,0.728,0.155,0.461
AGAATGAGGTTATACGTAGTTCAGGGAAGAAAGT,2.23,3.06,0.289,1.93,-0.31,3.55,1.85,2.29,0.654,1.49
CCTGCTAGATCAATGGTCAGCTAAAGCAGCTCGC,-0.932,-0.902,-0.811,-0.945,-0.566,-0.697,-0.182,0.115,-0.8,-0.292
CGTCCAAGGTCAACGGTCAGTGAAGAGATGACGG,7.38,5.09,1.45,4.23,0.938,6.03,6.01,5.78,2.86,4.85
GCTTGTAGATCAAGGTTAAGAGAGACTAAGCTAA,-0.00904,0.508,-0.353,0.119,-0.894,1.36,0.796,2.03,0.342,1.44
ATCTCTAGGTAAGACTAAGTTCAGTGAAGAACGC,0.633,0.867,0.705,0.595,0.815,0.936,0.481,1.71,0.577,1.75
CGAACTAGGTTATTGACAGGACAGTGAATAGTAA,0.276,0.886,0.37,0.406,-0.0993,2.09,2.41,2.12,0.574,1.47
